# From PubChem BioAssay (NCATS)
# Results filed as inconclusive are left out. Entries that show only a call come without a potency. Calls of active or inactive are those of the source. Calls follow the shape of the dose curve; as a rule, active = well fitted inhibition curve with a large enough effect; inconclusive = small, poorly fitted or top-dose-only effect; inactive = flat fitted curve, though single readings scatter.
# Biological target: Calcium and integrin-binding protein 1 (Homo sapiens) (UniProt Q99828)
# Sequence (Q99828 whole entry, looked up): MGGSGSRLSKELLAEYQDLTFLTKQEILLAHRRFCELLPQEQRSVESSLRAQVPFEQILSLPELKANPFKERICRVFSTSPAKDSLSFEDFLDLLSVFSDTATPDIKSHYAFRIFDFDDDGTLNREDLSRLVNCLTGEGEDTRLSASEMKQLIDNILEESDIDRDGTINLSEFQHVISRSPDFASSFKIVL
# Assay: Primary qHTS for Identification of Calcium Integrin Binding Protein 1 (CIB1) Competitor (AID 1508620);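 also: GST tagged CIB1 binding a fluorescein labelled alphaIIb integrin peptide tracer; top concentration of the series differs between compounds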
# Conditions: CIB1-GST / FITC-alphaIIb peptide fluorescence polarization; series mostly up to 114 µM
# How it was run: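 Fluorescence polarization competition: CIB1-GST (1 uM final) preincubated with compound 15 min at room temperature, then FITC-labeled alphaIIb peptide (100 nM final) added for another 15 min. Polarization read at Ex 480/Em 540.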
row,SMILES,Potency
1,O=C(Nc1cc(C(F)(F)F)ccc1Cl)C(O)Cc1ccccc1 (stereo not given),inactive
2,CC(C)(C)c1cccc(-n2cnc3cc(C(=O)N4CCCCC4)ccc32)c1,inactive
3,COc1cc(O)c(C(CC(=O)N2CCCC(C#N)C2)c2ccc3c(c2)OCO3)c(OC)c1 (stereo not given),inactive
4,NC(=O)C1CCN(c2nccc(-c3ccc4c(c3)OCCO4)n2)CC1,inactive
5,C=CCNc1oc(-c2cccc(Br)c2)nc1C#N,inactive
6,c1ccc(OCc2nnc3ccc(-c4ccccc4)nn23)cc1,inactive
7,Cc1ccc(CN(C)c2ncnc3ccc(-c4ccc(CO)o4)cc23)o1,inactive
8,Oc1ccc(CNc2cc(C(F)(F)F)ccn2)c2cccnc12,inactive
9,CCOc1ccc(CCNC(=O)c2cc3sccc3[nH]2)cc1OCC,inactive
10,COc1ccc(NC(=O)c2cnn3c(C)cc(C)nc23)cc1F,inactive
11,Cc1c(C(=O)O)[nH]c2c1C(=O)CCC2,inactive
12,O=S(=O)(c1ccc2c(c1)OCCO2)N1CCN(S(=O)(=O)c2cccc(Cl)c2F)CC1,inactive
13,O=C(OCC#CCSc1nnc(-c2cccc3ccccc23)o1)c1cccc2[nH]ccc12,inactive
14,Nc1ccccc1OC1=NS(=O)(=O)c2ccccc21,inactive
15,CC(=O)Nc1sc2c(c1C#N)CCN(C(C)C)C2,inactive
16,COc1ccc(-c2cncc(NC(=O)c3cccs3)c2)cc1OC,inactive
17,COc1ccc(CN2C(=O)c3ccccc3NC2c2ccc(OC)c(COc3ccc(NC(C)=O)cc3)c2)cc1 (stereo not given),inactive
18,Cc1cc(NS(=O)(=O)c2ccc(NC(=O)Cc3ccc4ccccc4c3)cc2)no1,inactive
19,CCOc1ccccc1-c1nnc2n1N=C(c1ccc(OC)c(OC)c1)CS2,inactive
20,CC(C)(C)OC(=O)N1CCN(c2ccc(NCc3ccoc3-c3ccc(C#N)cc3)cc2)CC1,inactive

row,SMILES,Potency
1,CCC(=O)NC(C)c1cc(Cl)c2ccccc2c1O (stereo not given),inactive
2,O=C1c2ccccc2NC(c2ccc(-c3ccc(-c4ccccc4)cc3)o2)N1O (stereo not given),inactive
3,Cc1cc(-c2nnc3n2CCCCC3)c(C)n1-c1ccc(C#N)cc1,inactive
4,Cc1cc(NC(=O)Nc2nnc(C3CCCCC3)s2)ccc1F,inactive
5,O=C(O)CCc1cc(F)c(S(=O)(=O)N2CCN(S(=O)(=O)c3ccc4c(c3)OCCO4)CC2)cc1F,inactive
6,COc1ccc(C(=O)N(Cc2ccccc2)Cc2ccccc2)cc1COc1ccc(NC(C)=O)cc1,inactive
7,Cc1ccc2nc3sc(C(=O)NC4CCCC4)cc3cc2c1,inactive
8,Cc1nc2ccc(Nc3nc(Nc4c(C)cc(C=CC#N)cc4C)nc4nc[nH]c34)cc2s1,inactive
9,O=[S+]([O-])(c1c(F)cccc1F)N1CCN([S+](=O)([O-])c2csc3ccccc23)CC1,inactive
10,Cc1cnc(-c2ccccc2C(C)C)nc1NCC1CCN(C)CC1,inactive
11,CN1CCN(Cc2cc(COCc3ccccc3)c3cccnc3c2O)CC1,inactive
12,O=C(Nc1ccc(-c2nc3ccccc3[nH]2)cc1)Nc1ccc2occc2c1,inactive
13,Cc1nnc(-c2ccccc2[N+](=O)[O-])n1CCCn1ccnc1,inactive
14,CN(C(=O)c1cn2c(-c3ccc(C(F)(F)F)cc3)cnc2cn1)c1ccc(C#N)cc1,inactive
15,NC(=O)C1CCN(c2ncc(-c3cccc(N4CCOCC4)c3)s2)CC1,inactive
16,Cc1ccnc(NC(=S)N2CCN(c3ccc4ccccc4n3)CC2)c1,inactive
17,O=C(CCCCSc1nnc(-c2cccc3ccccc23)o1)Oc1ccc(F)cc1,inactive
18,COCC(=O)NCCc1nc2ccccc2n1CCOc1ccc(C)cc1,inactive
19,COc1ccc(C2Nc3ccccc3C(=O)N2Cc2ccccc2)cc1COc1cccc(C)c1 (stereo not given),inactive
20,N=c1c2c(ccn1CCc1ccccc1)Oc1ccc3ccccc3c1C2c1ccccc1 (stereo not given),inactive
